Test results published in PubChem BioAssay.
Several values for one entry are separate records, joined by “and”; a condition that tells them apart may be missing. Equal values may be shown once. Some compounds were tested as several samples or in several runs, with calls that do not always agree. Activity calls are given as the source filed them.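 Rule for the calls, unless noted: active = compounds whose cell count with miR-34 switched on is under 0.7 times the count with it off; inactive = the rest.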

Key:
[1] = viability loss with induced miR-34 in A549 – imaging, A549 dox-inducible miR-34, nuclei and caspase counts, primary screen (AID 1347080); conditions: A549 miR-34 inducible, Hoechst nuclei count, 48 h; note: test concentration not given here
[2] = MELAS cybrid and Rieske KO viability enhancers – cell-based, MELAS cybrids, Rieske KO mouse fibroblasts, CellTiter-Glo, primary screen (AID 1508586;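 active = mean z-score across replicates of 1.96 or higher in either the MELAS or the Rieske mutant cell line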;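 note: test concentration not given here; z relative to plate mean and SD of compound and empty wells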); conditions: low glucose
[3] = galactose survival enhancers in mitochondrial complex I cybrids – cell-based, galactose medium, ATP luminescence, primary screen (AID 1645843;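 active = z-score of at least 1.8 in each of two replicates, scored against plate mean and spread of sample wells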;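 note: positive z means more ATP and so rescue of galactose-driven cybrid death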); conditions: complex I mutant cybrid cells, 72 h, stronger effect = higher value
[4] = stronger effect = lower value, cell number ratio, induced over uninduced
[5] = measured here: relative caspase fold change +Dox/-Dox
[6] = measured here: total cells with miR-34 induction, stronger effect = lower value
[7] = measured here: total cells without miR-34 induction
[8] = MELAS cybrid survival, CellTiter-Glo 48 h, stronger effect = higher value
[9] = Rieske KO mouse fibroblast survival, CellTiter-Glo 72 h

Compound	fold change [1, 4]	fold change [1, 5]	cell count [1, 6]	cell count [1, 7]	z-score [2, 8]	z-score [2, 9]	z-score [3]
CCn1cc(CNC(=O)Nc2nnc(C(C)(C)C)s2)cn1	0.886 (inactive)	2.1	8600	9710	0.641 (inactive)	-0.73	-0.6 (inactive)
Cc1cccc(-n2cnc3cc(N)ccc32)c1	0.889 (inactive)	1.07	8160	9170	1.59 (inactive)	0.221	0.94 (inactive)
NC(=O)NC(CCC(=O)O)C(=O)O (stereo not given)	0.857 (inactive)	0.229	8940	10400	0.385 (inactive)	-0.000429	0.4 (inactive)
CN1CCN(c2ncnc3sccc23)CC1=O	0.928 (inactive)	1.32	9620	10400	-0.0885 (inactive)	-0.276	-0.54 (inactive)
CCOC(=O)C1=C(C)NC(C)=C(C(=O)OCC)C1c1ccccc1C=CC(=O)OC(C)(C)C	0.635 (active) and 0.971 (inactive)	1.57 and 0.602	2050 and 7220	3220 and 7430	-0.107 (inactive)	-0.188	-1.44 (inactive)
COc1ccc(CN2CCN(c3ncnc4sccc34)CC2=O)cc1	0.842 (inactive)	1.22	5020	5960	-0.496 (inactive)	-0.343	0.64 (inactive)
CC(=O)Nc1cccc(-c2nn(CC(=O)Nc3cnn(C)n3)c3ccccc23)c1	0.885 (inactive)	1.89	8450	9550	-0.345 (inactive)	0.241	-0.43 (inactive)
O=c1[nH]c(=O)c2[nH]cnc2[nH]1	0.891 (inactive)	0.584	8870	9950	0.44 (inactive)	-0.148	-0.02 (inactive)
Cn1cc(/C=C/C(=O)N2CCc3[nH]nc(-c4ccccc4F)c3C2)cn1	0.865 (inactive)	2.04	7720	8920	-0.472 (inactive)	-0.29	-0.48 (inactive)
COc1ccc(CC(N)=O)cc1	0.918 (inactive)	0.564	8020	8730	0.385 (inactive)	0.663	-0.175 (inactive)
